Assay [1] deals with Plasmodium falciparum Sir2 (PF13_0152, Sir2A). The experiment in a line: Plasmodium falciparum Sir2A binding compounds – biochemical, small-molecule microarray, 635 nm fluorescence, primary screen (AID 1098).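 Note: score merges spot fluorescence intensity with its signal-to-noise ratio.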 The following applies: fluorescence 635 nm, higher = more signal.
The nature of assay [2]: probe aDKK1 binding to arrayed compounds – biochemical, biotinylated probe, 635/667 nm fluorescence, primary screen (AID 1099).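 Note: score merges 667nm spot fluorescence with signal to noise across triplicate slides.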 The following applies: small-molecule microarray, higher = more signal.
A short description of assay [3]: probe aCHRDL2 binding to arrayed compounds – biochemical, biotinylated probe, 635/667 nm fluorescence, primary screen (AID 1100). Particulars: small-molecule microarray, higher = more signal.
The nature of assay [4]: change in splice reporter luminescence, either direction, cell-based, HEK293, spliceosome inhibition project, primary screen (AID 1101).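 Note: HEK293 cells carrying a splicing-competent luciferase reporter gene; test concentration not given here.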 The following applies: HEK293 splicing luciferase reporter, 24 h, higher = more signal, called active from +8 up or from −8 down.
Assay [5] has as its target Fibroblast growth factor 10 (Homo sapiens) (UniProt O15520). The experiment in a line: compounds binding fibroblast growth factor 10 – biochemical, small-molecule microarray, 635 nm fluorescence, primary screen (AID 1102). The following applies: FGF10 binding, fluorescence 635 nm, higher = more signal.
Assay [6] concerns glycogen synthase kinase-3 (GSK3A per assay name; protocol says GSK3B). Description: compounds binding glycogen synthase kinase-3 – biochemical, small-molecule microarray, 635 nm fluorescence, GSK3A, primary screen (AID 1103). Note: the record names both GSK3A and GSK3B. The following applies: fluorescence 635 nm, higher = more signal.
Assay [7] has as its target Epidermal growth factor receptor (Homo sapiens) (UniProt P00533). Description: compounds binding epidermal growth factor receptor – biochemical, small-molecule microarray, 635 nm fluorescence, primary screen (AID 1104).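 Note: score merges 667 nm emission intensity with spot signal to noise over triplicate slides.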 The following applies: EGFR binding, higher = more signal.
Assay [8] has as its target Follistatin-related protein 3 (Homo sapiens) (UniProt O95633). The experiment in a line: compounds binding follistatin-related protein 3 – biochemical, small-molecule microarray, 635 nm fluorescence, primary screen (AID 1105).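 Note: score merges emission near 667 nm and signal to noise per printed spot across three slides.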 The following applies: FSTL3 binding, higher = more signal.
Assay [9] deals with Dickkopf-related protein 1 (Homo sapiens) (UniProt O94907). The experiment in a line: small molecules binding DKK1 protein – biochemical, small-molecule microarray, 635 nm fluorescence scan, primary screen (AID 1106).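 Note: score merges emission near 667 nm with signal to noise over three replicate slides.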 The following applies: higher = more signal.
The test system of assay [10] is Inhibin beta A chain (activin A). Description: small molecules binding activin A – biochemical, small-molecule microarray, 635 nm fluorescence scan, primary screen (AID 1107).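 Note: mouse activin A protein probed at 4.33 µg/mL on printed slides; score merges bound-protein fluorescence near 667 nm with spot signal-to-noise.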 The following applies: INHBA, higher = more signal.
The test system of assay [11] is Human papillomavirus type 1a protein E7 (residues 44-93). Description: small molecules binding HPV E7 44-93 – biochemical, small-molecule microarray, residues 44-93, 635 nm fluorescence, primary screen (AID 1108).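 Note: E7 fragment applied at 1 µg/mL in TBST for 1 h at 4 C; score combines spot fluorescence with its signal to noise ratio.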 Particulars: fluorescence 635 nm, higher = more signal.
Assay [12] is described as follows: hepatitis C replication reporter changes, two-sided – Huh7 cells, luciferase reporter, HCV replication inhibitor project, primary screen (AID 1109).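 Note: huh7 hepatoma cells harbouring a luciferase neomycin HCV replicon reporter; luciferase luminescence as measure of HCV replicon replication; test concentration not given here.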 Particulars: Huh7 HCV replicon luciferase reporter, 48 h; higher = more signal. A general note: A reporter such as luciferase makes a cellular process visible.
In assay [13] the target is Left-right determination factor 2 (Homo sapiens) (UniProt O00292). The experiment in a line: small molecules binding LEFTY2 protein – biochemical, small-molecule microarray, 635 nm fluorescence scan, primary screen (AID 1110). The following applies: higher = more signal.
The target in assay [14] is Calmodulin-1 (Homo sapiens) (UniProt P0DP23). The experiment in a line: small molecules binding calmodulin-1 with EGTA – biochemical, small-molecule microarray, Cy5-labelled CALM1, profiling panel (AID 1111).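 Note: labelled calmodulin applied in Tris saline Tween buffer holding calcium plus EGTA and DTT.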 The following applies: Cy5-CALM1 binding fluorescence, higher = more signal.
Assay [15] has the same target. Description: small molecules binding Ca-loaded calmodulin-1 – biochemical, small-molecule microarray, Cy5-labelled CALM1, plus calcium, artefact control for SMM control-protein annotation, profiling panel (AID 1112).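 Note: score merges spot fluorescence with signal to noise from triplicate slides.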 Particulars: Cy5-CALM1 binding fluorescence, higher = more signal.
Assay [16] in a line: probe aWnt5a binding to arrayed compounds – biochemical, biotinylated probe, 635/667 nm fluorescence, primary screen (AID 1113).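 Note: score merges 667 nm fluorescence intensity with signal-to-noise per printed feature.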 Particulars: small-molecule microarray, higher = more signal.
Assay [17] can be described thus: probe aShh binding to arrayed compounds – biochemical, biotinylated probe, 635/667 nm fluorescence, primary screen (AID 1114).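 Note: probe is biotin-labelled aShh protein from a stem cell growth factor screen; measures binding of labelled protein to compounds printed on the slide; score merges feature fluorescence at 667 nm with signal-to-noise.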 Particulars: small-molecule microarray, higher = more signal.
Assay [18] can be described thus: probe aNog binding to arrayed compounds – biochemical, biotinylated probe, 635/667 nm fluorescence, primary screen (AID 1115).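 Note: probe is biotinylated aNog protein used at 0.15 µg/mL for 1 h at 4 C; z-score combines 667 nm fluorescence of each spot with its signal to noise.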 The following applies: small-molecule microarray, higher = more signal.
The target in assay [19] is Torsin-1A-interacting protein 1 (Homo sapiens) (UniProt Q5JTV8). Description: compound microarray binding of lysate hLAP1 – cell lysate, small-molecule microarray, COS7 lysate, 635/667 nm fluorescence, primary screen (AID 1116). The following applies: 635 nm fluorescence, higher = more signal.
Assay [20] concerns the target Alpha-bungarotoxin (Bungarus multicinctus) (UniProt P60615). The experiment in a line: compounds binding labelled alpha-BTX control protein – biochemical, small-molecule microarray, Alexa647 label, 635/667 nm fluorescence, artefact control for SMM control protein annotation, profiling panel (AID 1117). The following applies: alpha-BTX-A647 binding fluorescence, higher = more signal.

Each structure is given as a SMILES string. The source made the active and inactive calls.

Sequence of Left-right determination factor 2 (Homo sapiens) (O00292 whole entry, looked up): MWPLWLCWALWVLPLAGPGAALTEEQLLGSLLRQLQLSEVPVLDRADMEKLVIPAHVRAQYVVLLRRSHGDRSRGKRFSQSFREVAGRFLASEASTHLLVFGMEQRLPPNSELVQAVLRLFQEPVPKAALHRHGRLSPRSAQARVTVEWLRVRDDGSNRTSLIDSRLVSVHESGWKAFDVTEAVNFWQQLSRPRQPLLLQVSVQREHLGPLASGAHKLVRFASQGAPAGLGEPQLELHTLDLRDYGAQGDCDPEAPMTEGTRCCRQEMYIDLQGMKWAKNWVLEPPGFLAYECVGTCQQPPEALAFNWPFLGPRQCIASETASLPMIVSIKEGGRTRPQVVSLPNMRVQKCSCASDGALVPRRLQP
Sequence of Torsin-1A-interacting protein 1 (Homo sapiens) (Q5JTV8 whole entry, looked up): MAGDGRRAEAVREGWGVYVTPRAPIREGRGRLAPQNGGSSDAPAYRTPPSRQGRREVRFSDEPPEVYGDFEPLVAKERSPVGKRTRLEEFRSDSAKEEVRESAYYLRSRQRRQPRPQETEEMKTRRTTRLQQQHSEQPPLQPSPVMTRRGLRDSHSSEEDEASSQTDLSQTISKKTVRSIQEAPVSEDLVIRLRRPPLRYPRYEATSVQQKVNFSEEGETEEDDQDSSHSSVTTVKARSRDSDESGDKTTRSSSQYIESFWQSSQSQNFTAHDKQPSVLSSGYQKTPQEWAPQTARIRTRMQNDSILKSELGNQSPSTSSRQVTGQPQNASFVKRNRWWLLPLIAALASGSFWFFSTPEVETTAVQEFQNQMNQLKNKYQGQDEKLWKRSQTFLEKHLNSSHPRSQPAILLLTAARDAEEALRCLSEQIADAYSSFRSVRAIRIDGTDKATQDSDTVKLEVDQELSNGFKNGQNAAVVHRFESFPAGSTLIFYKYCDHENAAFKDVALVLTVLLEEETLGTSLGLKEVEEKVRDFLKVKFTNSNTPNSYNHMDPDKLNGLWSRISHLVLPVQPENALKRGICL
Sequence of Fibroblast growth factor 10 (Homo sapiens) (O15520 whole entry, looked up): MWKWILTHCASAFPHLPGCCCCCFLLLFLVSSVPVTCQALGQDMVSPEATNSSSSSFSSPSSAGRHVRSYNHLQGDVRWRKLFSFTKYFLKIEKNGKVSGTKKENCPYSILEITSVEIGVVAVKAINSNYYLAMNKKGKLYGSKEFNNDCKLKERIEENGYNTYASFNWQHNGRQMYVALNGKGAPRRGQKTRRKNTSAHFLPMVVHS
Sequence of Alpha-bungarotoxin (Bungarus multicinctus) (P60615 whole entry, looked up): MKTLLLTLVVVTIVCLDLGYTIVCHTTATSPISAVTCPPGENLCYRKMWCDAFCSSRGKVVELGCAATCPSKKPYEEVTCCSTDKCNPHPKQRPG
Sequence of Epidermal growth factor receptor (Homo sapiens) (P00533 whole entry, looked up): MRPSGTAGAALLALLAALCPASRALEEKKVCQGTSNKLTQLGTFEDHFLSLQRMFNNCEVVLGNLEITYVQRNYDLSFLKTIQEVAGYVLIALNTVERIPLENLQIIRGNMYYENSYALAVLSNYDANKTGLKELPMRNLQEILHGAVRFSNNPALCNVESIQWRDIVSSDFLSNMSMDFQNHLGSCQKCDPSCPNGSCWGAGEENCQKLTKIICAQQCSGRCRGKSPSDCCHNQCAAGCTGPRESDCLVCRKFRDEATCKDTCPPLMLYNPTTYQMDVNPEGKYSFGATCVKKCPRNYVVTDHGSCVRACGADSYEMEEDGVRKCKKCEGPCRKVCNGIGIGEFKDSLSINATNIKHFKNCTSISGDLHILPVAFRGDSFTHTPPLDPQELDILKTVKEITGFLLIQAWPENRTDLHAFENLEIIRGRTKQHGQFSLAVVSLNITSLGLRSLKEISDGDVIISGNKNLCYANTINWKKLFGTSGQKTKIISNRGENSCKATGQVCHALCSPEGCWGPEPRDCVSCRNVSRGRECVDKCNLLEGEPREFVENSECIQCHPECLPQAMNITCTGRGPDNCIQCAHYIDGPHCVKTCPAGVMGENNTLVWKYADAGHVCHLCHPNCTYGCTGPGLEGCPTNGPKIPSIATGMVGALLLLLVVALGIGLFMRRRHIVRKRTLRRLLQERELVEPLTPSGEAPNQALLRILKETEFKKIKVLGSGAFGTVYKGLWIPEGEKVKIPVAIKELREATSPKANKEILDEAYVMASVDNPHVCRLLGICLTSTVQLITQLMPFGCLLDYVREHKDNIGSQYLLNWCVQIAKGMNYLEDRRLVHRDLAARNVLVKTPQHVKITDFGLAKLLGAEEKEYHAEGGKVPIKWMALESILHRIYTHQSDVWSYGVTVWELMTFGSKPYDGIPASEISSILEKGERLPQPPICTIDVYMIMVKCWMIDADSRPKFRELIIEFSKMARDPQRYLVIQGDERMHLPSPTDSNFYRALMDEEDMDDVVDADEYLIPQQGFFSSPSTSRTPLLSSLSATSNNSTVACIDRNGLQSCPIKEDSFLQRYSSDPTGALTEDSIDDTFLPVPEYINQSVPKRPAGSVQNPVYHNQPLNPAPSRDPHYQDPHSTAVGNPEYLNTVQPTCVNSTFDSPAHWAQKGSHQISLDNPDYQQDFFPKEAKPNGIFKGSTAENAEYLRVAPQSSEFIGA
Sequence of Follistatin-related protein 3 (Homo sapiens) (O95633 whole entry, looked up): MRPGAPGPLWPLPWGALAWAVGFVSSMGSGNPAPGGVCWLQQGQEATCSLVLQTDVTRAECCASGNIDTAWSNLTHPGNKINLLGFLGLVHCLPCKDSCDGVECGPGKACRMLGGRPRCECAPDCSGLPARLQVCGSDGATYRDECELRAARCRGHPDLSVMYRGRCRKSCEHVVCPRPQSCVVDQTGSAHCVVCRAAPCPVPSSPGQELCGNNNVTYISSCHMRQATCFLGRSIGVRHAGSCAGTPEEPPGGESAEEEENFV
Sequence of Dickkopf-related protein 1 (Homo sapiens) (O94907 whole entry, looked up): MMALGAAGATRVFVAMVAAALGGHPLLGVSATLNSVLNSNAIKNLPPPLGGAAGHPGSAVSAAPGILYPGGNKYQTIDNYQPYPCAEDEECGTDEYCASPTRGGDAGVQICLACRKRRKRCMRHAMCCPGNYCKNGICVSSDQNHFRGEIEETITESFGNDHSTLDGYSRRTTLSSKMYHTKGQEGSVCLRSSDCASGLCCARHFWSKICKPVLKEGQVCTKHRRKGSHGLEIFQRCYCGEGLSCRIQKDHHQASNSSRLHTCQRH

As for `CO[C@H]1COC(=O)CC=C[C@H](C)COC(=O)[C@@H](OCc2ccccc2)C=C[C@@H]1C`, the composite z-score in [1] is 0.558; in assay [2], -1.12; in assay [3], -1.62; in assay [5], 0.429; in assay [6] it was 1.28; in [7], 0.711. Moreover, the composite z-score in assay [8] is 1.2; in assay [9], 2.07; in assay [10], 0.924; in assay [11], -0.217; in [13], 1.5; in assay [14] it was -1.51. The composite z-score in assay [15] was -2.68; in assay [16], -0.286; in assay [17], -0.283; in assay [18], -0.424; in [19] it was 0.237; in assay [20] it was -0.74. Moreover, the z-score in assay [4] is -1.71 (inactive); in assay [12], 0.165.
As for `CC(=O)Nc1ccc([C@H]2[C@H](C)CC[C@H]3C(=O)N4[C@@H](CC[C@@H](C)[C@@H]4c4ccc(NC(C)=O)cc4)C(=O)N32)cc1`, the composite z-score is 0.75 in assay [1]; 0.368 in assay [2]; -0.286 in assay [3]; 1 in [5]; 1.17 in assay [6]; 0.168 in [7]. The composite z-score is 0.845 in [8]; 0.759 in [9]; 0.213 in [10]; 0.946 in [11]; 0.72 in assay [13]; 0.184 in assay [14]. In addition, the composite z-score in assay [15] is -0.346; in [16] it was -0.176; in assay [17], 0.168; in assay [18] it was 0.33; in [19], 0.424; in assay [20], 0.884. The z-score was 0.209 (inactive) in assay [4] and -0.288 in [12].
Take `Cc1ccc(N2C(=O)c3ccccc3[C@@H](C(=O)NCC(F)(F)F)[C@@H]2c2ccc(CO)cc2)nc1`: the composite z-score was 1.72 in [1]; 0.476 in [2]; 1.22 in assay [3]; -1.15 in [5]; -1.18 in [6]; -2.69 in assay [7]. For the same compound, the composite z-score in assay [8] is -1.83; in assay [9], -1.69; in assay [10], -1.57; in assay [11], -2.16; in assay [13], -3.15; in [14] it was -1.65. Besides, the composite z-score in [15] was -0.526; in assay [16] it was -0.226; in [17], -0.0626; in assay [18], -0.3; in assay [19], 0.153; in assay [20], -1.81. The z-score in [4] is -1.08 (inactive); in assay [12] it was 0.643.
Take `CN(C)CCCC[C@@H]1NC(=O)[C@@H]2C[C@H](C(=O)O)[C@H](c3ccc(O)cc3)N2C1=O`: the composite z-score is 0.902 in [1]; -0.005 in assay [2]; -0.222 in assay [3]; 0.857 in [5]; 1.21 in assay [6]; 0.737 in assay [7]. In addition, the composite z-score in [8] was 0.928; in assay [9], 1.68; in assay [10] it was 0.293; in [11], 0.668; in assay [13], 1.15; in assay [14] it was -0.0922. Also, the composite z-score in assay [15] was -0.0146; in [16] it was 0.0078; in assay [17], -0.138; in assay [18] it was 0.69; in assay [19], 0.485; in assay [20], 1.2. Moreover, the values for the z-score in assay [4] and in [12] were -2.22 (inactive) and 0.883, respectively.
With `C=CC[C@]1(C(=O)OC)N=C(c2ccc(OCCCO)cc2)O[C@H]1c1ccccc1CN=[N+]=[N-]`, the composite z-score is 0.212 in assay [1]; 1.21 in [2]; 1.44 in [3]; -0.404 in assay [5]; -0.52 in assay [6]; -0.493 in [7]. Also, the composite z-score in assay [8] was -0.363; in assay [9], -0.795; in [10] it was 1.31; in assay [11], -0.044; in assay [13] it was -0.978; in [14], -0.643. Further, the composite z-score in [15] was 0.369; in assay [16], 0.0251; in assay [17] it was -0.0289; in assay [18], 0.121; in [19], 0.782; in [20] it was 1.14. Moreover, the figures for the z-score in [4] and in assay [12] were -1.4 (inactive) and -1.31, respectively.
On to `C=C(CCCC)/C(=C/C[C@@H](OC(=O)c1ccncc1)c1ccc(CO)o1)c1cnc2ccccc2c1`, for which the composite z-score is 0.201 in assay [1]; 0.144 in [2]; -0.524 in assay [3]; 1.48 in assay [5]; 1.32 in [6]; 1.36 in assay [7]. The composite z-score in assay [8] is 1.62; in [9] it was 1.53; in [10], 1.82; in assay [11], -0.41; in assay [13], 1.48; in assay [14] it was 1.38. Besides, the composite z-score in assay [15] was -0.0149; in assay [16], 0.0973; in assay [17], 0.213; in [18], 0.889; in assay [19], 2.1; in assay [20] it was 2.29. Besides, the z-score in assay [4] is 0.0419 (inactive); in [12], -1.13.

(Values after PubChem BioAssay.)
